TRPM1 prom inh – inhibitors of MITF-driven TRPM1 promoter in melanoma cells. 330,000 tested, 0.83% active. AID 488899. inhibition, % at 12.5 µM. SK-MEL-5 TRPM1 promoter luciferase, 24 h;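 active = mean inhibition across replicates of 60% or more, whatever share of single replicates reaches that level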
PAX8 reporter – inhibitors of PAX8 transcriptional activity in RMG-I cells | RMG-I TPO-luciferase reporter, SteadyGlo, 24 h | inhibition, % at 12.6 µM | 360,000 tested, 1.2% active;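 active = mean replicate inhibition at least 60% with every replicate also reaching 60%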;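 also: luciferase light reporting Pax8 driven TPO promoter activity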
Shn3 inh set2 – reduces Shn3 3'UTR luciferase signal in osteoblasts | Clone20 osteoblast Shn3 3'UTR firefly luciferase, 24 h | 360,000 tested, 0.52% active | inhibition, % at 12.5 µM | AID 588674;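 active = mean inhibition of at least 75% with every replicate also reaching 75%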
aSyn UTR inh – MLPCN primary screen, SNCA 5' untranslated region | alpha-synuclein 5'UTR reporter, inhibitor activity | inhibition, % (tested at 7.5 µM) | 300,000 tested, 0.82% active | AID 1813; in the data active = inhibition above about 60%;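 also: H4 neuroglioblastoma cells stably carrying SNCA 5'UTR luciferase fusion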
LMP1 NFkB inh – inhibitors of Epstein-Barr LMP1-induced NF-kappaB reporter. inhibition, % at 12.5 µM. LMP1-induced NF-kappaB luciferase reporter cells, luminescence. 350,000 tested, 0.69% active; in the data active = inhibition above about 41%
Each line names hits and unclear results; the compound was inactive in the other large screens. Rows were chosen to be rich in hits. Some 2.1% of all compounds tested hit in one or more screens of this group.

CCOC(=O)[C@]12Cc3cc(OC)ccc3[C@H]1N(C1CCCCC1)C(=O)c1cc(OC)ccc12	none (no result: TRPM1 prom inh, Shn3 inh set2, aSyn UTR inh, LMP1 NFkB inh)
COC(=O)[C@H]1[C@H](CO)[C@H]2Cn3c(ccc(-c4cccnc4)c3=O)[C@@H]1N2CCc1ccccc1	none (no result: TRPM1 prom inh, Shn3 inh set2, aSyn UTR inh, LMP1 NFkB inh)
CC(=O)OC1C(=O)OCC23CCC4(C)OC4C2OC2CC(OC(=O)C=CC=CC(=O)OCCC1C)C3(C)C21CO1 (configuration not stated)	TRPM1 prom inh 83, PAX8 reporter 103, Shn3 inh set2 94, LMP1 NFkB inh 81 (no result: aSyn UTR inh)
CCn1c(NN=O)nc2ccccc21	TRPM1 prom inh inconclusive, Shn3 inh set2 inconclusive, aSyn UTR inh 74.1
COC(COC(N)=O)C1=C(N2CC2)C(=O)C(C)=C(N2CC2)C1=O (configuration not stated)	none (no result: aSyn UTR inh)
O=c1[nH]c2ccccc2n1C1CCN(C(c2ccnc3ccccc23)c2nnnn2-c2ccc3c(c2)OCCO3)CC1 (configuration not stated)	PAX8 reporter 76.5 (no result: TRPM1 prom inh, aSyn UTR inh, LMP1 NFkB inh)
CCN(CC)S(=O)(=O)c1ccc(NN=C(C#N)C#N)cc1	none
CC1=C(N2CC2)C(=O)C(CO)=C(N2CC2)C1=O	TRPM1 prom inh 106, PAX8 reporter 118, Shn3 inh set2 96, LMP1 NFkB inh 89 (no result: aSyn UTR inh)
COc1cc2c(cc1OC)-c1c3c(cc4c1[C@@H](C2)N(C)CC4)OCO3	none
CC(O)C1C=CC=CC(=O)OC2CC3OC4C5OC5(C)CCC4(COC(=O)C4OC4(C)C(O)CO1)C2(C)C31CO1 (configuration not stated)	TRPM1 prom inh 70, PAX8 reporter 103, Shn3 inh set2 92, LMP1 NFkB inh 84 (no result: aSyn UTR inh)
COC(=O)C1=Nc2ccccc2/C1=C\c1c(O)n(-c2ccc(OC)cc2)c(=O)[nH]c1=O	none (no result: PAX8 reporter)
CCOC(=O)[C@]12Cc3cc(C)ccc3[C@H]1N(C1CCCCC1)C(=O)c1cc(OC)ccc12	PAX8 reporter 104 (no result: TRPM1 prom inh, Shn3 inh set2, aSyn UTR inh, LMP1 NFkB inh)
CC1([N+](=O)[O-])COP(=O)(Nc2cccc(Cl)c2)OC1 (configuration not stated)	none (no result: aSyn UTR inh)
O=C(NCNC(=O)NC1C(=O)NC(=O)N1CO)NC1C(=O)NC(=O)N1CO (configuration not stated)	none (no result: aSyn UTR inh)
CCC(c1nnnn1-c1ccc(OC)cc1)N1CCC(n2c(=O)[nH]c3ccccc32)CC1 (configuration not stated)	none (no result: TRPM1 prom inh, aSyn UTR inh, LMP1 NFkB inh)
CCCCn1c(N)c(C(=O)OCC2CCCO2)c2nc3ccccc3nc21 (configuration not stated)	none (no result: PAX8 reporter)
CC1=CC2OC3CC4OC(=O)C=CC=CC(=O)OCCC(C)C(O)C(=O)OCC2(CC1O)C4(C)C31CO1 (configuration not stated)	TRPM1 prom inh 86.1, Shn3 inh set2 89.3, LMP1 NFkB inh 84.6 (no result: PAX8 reporter, aSyn UTR inh)
N#CC(C#N)=NNc1ccc(-n2ccc(C(F)(F)F)n2)cc1	PAX8 reporter 94, LMP1 NFkB inh 60 (no result: Shn3 inh set2)
O=C1CC(=O)N(Cc2ccccc2)C(=O)N1Cc1ccccc1	none (no result: aSyn UTR inh)
COc1cc(/C=C(/C)[N+](=O)[O-])ccc1OCc1ccccc1Cl	TRPM1 prom inh 91, Shn3 inh set2 96 (no result: PAX8 reporter)
Cc1cc(=O)oc2cc(OCC(=O)N3C[C@H]4C[C@@H](C3)c3cccc(=O)n3C4)ccc12	none (no result: TRPM1 prom inh, PAX8 reporter)
COC1=C(C)C(=O)C2=C(C1=O)C(CO)N1C(C#N)C3CC4C(C1C2N1CCOC41)N3C (configuration not stated)	TRPM1 prom inh 76, PAX8 reporter 92, LMP1 NFkB inh 86 (no result: aSyn UTR inh)
C[n+]1c(-c2ccccc2)cc(-c2ccc(O)cc2)cc1-c1ccccc1	none
C=C1C(=O)O[C@@H]2C[C@@H](C)[C@@H]3C=CC(=O)[C@@]3(C)[C@@H](O)[C@H]12	TRPM1 prom inh 106, PAX8 reporter 112, Shn3 inh set2 99, aSyn UTR inh 119, LMP1 NFkB inh 94
CCN1/C(=C\C=C\C2=[N+](CC)c3ccccc3C2(C)C)C(C)(C)c2ccccc21	TRPM1 prom inh 102.2, Shn3 inh set2 96.2, aSyn UTR inh 103.9, LMP1 NFkB inh 70.8 (no result: PAX8 reporter)
O=C(c1ccc(Cl)cc1)C1CCCN(Cc2cccc3ncccc23)C1 (configuration not stated)	Shn3 inh set2 85.5
C/C1=C\[C@@H](C)C/C=C/[C@H]2[C@@H]3O[C@]3(C)[C@@H](C)[C@H]3[C@H](Cc4c[nH]c5ccccc45)NC(=O)[C@]32C(=O)/C=C/C(=O)[C@@H]1O	Shn3 inh set2 87.8, aSyn UTR inh 81.1 (no result: TRPM1 prom inh, PAX8 reporter)
O=C([O-])c1ccc(-[n+]2c(-c3ccccc3)cc(-c3ccccc3)cc2-c2ccccc2)cc1	none
CCOC(=O)C1C(=O)NC2(C)CC1c1cc(OC)ccc1O2 (configuration not stated)	Shn3 inh set2 89.4 (no result: PAX8 reporter)
COc1ccc(-n2nnnc2C(CCc2ccccc2)N2CCC(n3c(=O)[nH]c4ccccc43)CC2)cc1 (configuration not stated)	PAX8 reporter 104.4 (no result: TRPM1 prom inh, aSyn UTR inh, LMP1 NFkB inh)
COc1ccc(C#Cc2ccc([C@H]3[C@@H](CO)N4CCCCN(C(=O)Cc5ccncc5)C[C@@H]34)cc2)cc1	none (no result: TRPM1 prom inh, Shn3 inh set2, aSyn UTR inh, LMP1 NFkB inh)
C#CCCC[C@@H]1OC(=O)CNC(=O)C([C@@H](C)CC)NC(=O)[C@@H]2CCCN2C(=O)C([C@@H](C)CC)OC(=O)[C@H](Cc2ccccc2)N(C)C(=O)[C@H](C(C)C)NC(=O)C1(C)C (some centres not stated)	none (no result: TRPM1 prom inh, aSyn UTR inh, LMP1 NFkB inh)
CC(C)COC(=O)c1ccccc1C(=O)OCC(C)C	none (no result: PAX8 reporter)
O=C(COc1ccccc1)N1CCN(CC2CC=CCC2)CC1 (configuration not stated)	none
C[C@H]1CCCC(=O)CCC/C=C/c2cc(O)cc(O)c2C(=O)O1	none
O=C1CN=C(c2ccc[nH]2)c2cc(Cl)ccc2N1	LMP1 NFkB inh 56.9
CC(=O)OC(C)(C)/C=C/C(=O)C(C)(O)C1C(O)CC2(C)C3CC=C4C(CC(O)C(=O)C4(C)C)C3(C)C(=O)CC12C (configuration not stated)	TRPM1 prom inh 88, PAX8 reporter 108 (no result: aSyn UTR inh)
COC(=O)[C@@H]1[C@@H](CO)[C@@H]2Cn3c(ccc(C4=CCCCC4)c3=O)[C@H]1N2CCc1ccccc1	none (no result: TRPM1 prom inh, Shn3 inh set2, aSyn UTR inh, LMP1 NFkB inh)
C[C@H]1CCC/C=C/[C@@H]2C[C@H](O)C[C@H]2[C@H](O)/C=C/C(=O)O1	TRPM1 prom inh 81.1, PAX8 reporter 109.5, Shn3 inh set2 97.0 (no result: aSyn UTR inh)
COc1ccc(C(=O)N2CCC3(CC2)OCCO3)cc1	none
CC(=O)OC1C(O)C(C)OC(OC2C(OC(=O)C3CCC4C(C3)OC3(CC(OC(=O)/C=C/c5ccccc5)C(C)CO3)C43CO3)OC(C)C(O)C2OC(C)=O)C1O (configuration not stated)	TRPM1 prom inh 87, PAX8 reporter 104, Shn3 inh set2 96, LMP1 NFkB inh 85 (no result: aSyn UTR inh)
COc1c2c(cc3c1OCO3)CCN(C)C2	LMP1 NFkB inh 79.0 (no result: aSyn UTR inh)
O=C(COC(=O)Cc1ccccc1)NC12CC3CC(CC(C3)C1)C2	none (no result: PAX8 reporter)
COc1cc(C=C2C(=O)NC(=O)NC2=O)ccc1OCc1ccc([N+](=O)[O-])cc1	none (no result: aSyn UTR inh)
O=C(CN1CCOCC1)c1cccc2ccccc12	none
CCC(C)C1NC(=O)C(NC(=O)C(CC(C)C)N(C)C(=O)C2CCCN2C(=O)C(C)O)C(C)OC(=O)C(Cc2ccc(OC)cc2)N(C)C(=O)C2CCCN2C(=O)C(CC(C)C)NC(=O)[C@H](C)C(=O)[C@H](C(C)C)OC(=O)CC1O (some centres not stated)	TRPM1 prom inh 105.3, PAX8 reporter 94.9, Shn3 inh set2 99.2, LMP1 NFkB inh 93.3 (no result: aSyn UTR inh)
CCCCC1(CN2CCCC2=O)C(=O)NC(=O)NC1=O	none (no result: PAX8 reporter)
CC(CC(C)(C)N1CC1)=NO	none (no result: aSyn UTR inh)
